# About 79,000 compounds went through this panel and 15% of them were active in at least one assay; those are over-represented in the sample as a whole. Unmarked numbers belong to inactive results. The source made the active and inactive calls. No stated cut-off is given here; in the data, active means growth inhibition above about 70%; inactive means the rest.
# Experiments:
# [1] = NCI Yeast Anticancer Drug Screen. Data for the rad52 strain (AID 147);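 further: 0% = growth of vehicle-treated control cultures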; conditions: S. cerevisiae rad52 mutant growth inhibition, stronger effect = higher value
# How it was run: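 Vehicle-treated cultures served as the reference for growth inhibition of compound-exposed yeast bearing a DNA repair mutation.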
# [2] = NCI Yeast Anticancer Drug Screen. Data for the wt1 strain (AID 149);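 further: 0% = growth of vehicle-treated wt1 cultures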; conditions: S. cerevisiae wt1 strain (SPY 50644) growth inhibition, stronger effect = higher value
# How it was run: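 Using yeast strain wt1, compound-induced growth inhibition was determined against vehicle-treated cultures.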
# [3] = NCI Yeast Anticancer Drug Screen. Data for the mgt1 strain (AID 153); conditions: S. cerevisiae mgt1 mutant growth inhibition, stronger effect = higher value
# How it was run: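 mgt1 strain exposed; growth vs vehicle control recorded as inhibition.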
# [4] = NCI Yeast Anticancer Drug Screen. Data for the rad50 strain (AID 155);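 further: 0% = growth of vehicle-only cultures of the same strain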; conditions: S. cerevisiae rad50 strain growth inhibition, stronger effect = higher value
# How it was run: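 Relative growth inhibition (compound vs vehicle) was measured in yeast with a defined repair-gene alteration.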
# [5] = NCI Yeast Anticancer Drug Screen. Data for the mec2-1 strain (AID 157); conditions: S. cerevisiae mec2-1 strain, stronger effect = higher value
# How it was run: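 Vehicle-treated cultures served as reference for growth inhibition of compound-exposed mec2-1 yeast.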
# [6] = NCI Yeast Anticancer Drug Screen. Data for the rad14 strain (AID 159);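 further: 0% = growth of vehicle-treated control cultures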; conditions: S. cerevisiae rad14 strain growth inhibition, stronger effect = higher value
# How it was run: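 Screen for anticancer potential: a yeast strain altered in DNA damage repair is grown with compound, and reduced growth is quantified against vehicle controls.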
# [7] = NCI Yeast Anticancer Drug Screen. Data for the sgs1 mgt1 strain (AID 161);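 further: 0% = growth of cultures given vehicle only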; conditions: S. cerevisiae sgs1 mgt1 strain, stronger effect = higher value
# How it was run: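 Read-out: growth inhibition vs vehicle controls. Cells: mutant yeast strain deficient in DNA damage repair.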
# [8] = NCI Yeast Anticancer Drug Screen. Data for the CLN2oe strain (AID 163);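 further: 0% = growth of vehicle-only control cultures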; conditions: S. cerevisiae CLN2oe strain, stronger effect = higher value
# How it was run: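 Inhibition relative to vehicle-treated yeast is reported. Cells: strain with genetic alteration in cell-cycle control, grown with compound.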
# [9] = NCI Yeast Anticancer Drug Screen. Data for the cln2 rad14 strain (AID 165);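 further: 0% = growth equal to vehicle treated cultures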; conditions: S. cerevisiae cln2 rad14 strain, stronger effect = higher value
# How it was run: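 Each compound was tested on cln2 rad14 yeast. Inhibition of growth was calculated against vehicle-exposed controls.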
# [10] = NCI Yeast Anticancer Drug Screen. Data for the bub3 strain (AID 167); conditions: S. cerevisiae bub3 mutant strain, stronger effect = higher value
# How it was run: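 Screening used yeast with an engineered genetic alteration affecting cell cycle control. Compound-exposed cultures were compared with vehicle cultures, and reduced growth was taken as inhibition.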
# [11] = NCI Yeast Anticancer Drug Screen. Data for the mlh1 strain (AID 171);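 further: 0% = growth of vehicle-treated control cultures of the same strain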; conditions: S. cerevisiae mlh1 strain growth inhibition, stronger effect = higher value
# How it was run: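 Vehicle-normalised growth inhibition of a repair- or checkpoint-altered yeast strain following compound treatment.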
# [12] = NCI Yeast Anticancer Drug Screen. Data for the sgs1 strain (AID 173);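 further: 0% = growth of vehicle-only control cultures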; conditions: S. cerevisiae sgs1 mutant, stronger effect = higher value
# How it was run: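 Screen format: yeast with repair or checkpoint alterations, compound exposure, growth read relative to vehicle.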
# [13] = NCI Yeast Anticancer Drug Screen. Data for the mlh1 rad18 strain (AID 175); conditions: S. cerevisiae mlh1 rad18 strain growth inhibition, stronger effect = higher value
# How it was run: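 Vehicle-treated cultures served as the reference for growth inhibition in a yeast strain carrying DNA damage repair alterations exposed to each compound.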
# [14] = NCI Yeast Anticancer Drug Screen. Data for the rad18 strain (AID 177); conditions: S. cerevisiae rad18 mutant growth inhibition, stronger effect = higher value
# How it was run: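 Test articles were incubated with altered yeast defective in DNA damage repair. Results are given as inhibition of growth versus vehicle.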
# [15] = NCI Yeast Anticancer Drug Screen. Data for the rad50EPP+ strain (AID 151);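 further: 0% = growth of vehicle-treated control cultures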; conditions: S. cerevisiae rad50 mutant strain, stronger effect = higher value
# How it was run: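 In this screen, rad50EPP+ yeast were exposed to compounds. Growth inhibition was scored against vehicle-treated controls.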
# [16] = NCI Yeast Anticancer Drug Screen. Data for the wt2 strain (AID 169);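 further: 0% = growth of vehicle-treated yeast cultures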; conditions: S. cerevisiae wt2 strain growth inhibition, stronger effect = higher value
# How it was run: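 Inhibition of yeast growth was determined after compound treatment, normalised to controls receiving only vehicle.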
# [17] = at 5.0 µM (retest, dose inferred, filed as 0.5)
# [18] = at 50.0 µM (retest, dose inferred, filed as 5.0)
smiles,measurement,setting,value
COc1ccc(Br)c(C(=O)Sc2nnnn2-c2cccc(Cl)c2)c1,growth inhibition,[1]; at 1.2 µM,23%
same,growth inhibition,[1]; at 3.7 µM,29%
same,growth inhibition,[1]; at 11.0 µM,24%
same,growth inhibition,[1]; at 33.0 µM,43%
same,growth inhibition,[1]; at 100.0 µM,96% (active)
same,growth inhibition,[2]; at 1.2 µM,5%
same,growth inhibition,[2]; at 3.7 µM,17%
same,growth inhibition,[2]; at 11.0 µM,22%
same,growth inhibition,[2]; at 33.0 µM,33%
same,growth inhibition,[2]; at 100.0 µM,93% (active)
same,growth inhibition,[3]; at 1.2 µM,-10%
same,growth inhibition,[3]; at 3.7 µM,11%
same,growth inhibition,[3]; at 11.0 µM,16%
same,growth inhibition,[3]; at 33.0 µM,30%
same,growth inhibition,[3]; at 100.0 µM,95% (active)
same,growth inhibition,[4]; at 1.2 µM,2%
same,growth inhibition,[4]; at 3.7 µM,21%
same,growth inhibition,[4]; [17],42%
same,growth inhibition,[4]; at 11.0 µM,6%
same,growth inhibition,[4]; at 33.0 µM,42%
same,growth inhibition,[4]; [18],71% (active)
same,growth inhibition,[4]; at 50.0 µM,87.6% (active)
same,growth inhibition,[4]; at 100.0 µM,93% (active)
same,growth inhibition,[5]; at 1.2 µM,13%
same,growth inhibition,[5]; at 3.7 µM,-9%
same,growth inhibition,[5]; [17],40%
same,growth inhibition,[5]; at 11.0 µM,-14%
same,growth inhibition,[5]; at 33.0 µM,12%
same,growth inhibition,[5]; [18],72% (active)
same,growth inhibition,[5]; at 50.0 µM,88.9% (active)
same,growth inhibition,[5]; at 100.0 µM,94% (active)
same,growth inhibition,[6]; at 1.2 µM,-8%
same,growth inhibition,[6]; at 3.7 µM,-5%
same,growth inhibition,[6]; at 11.0 µM,-30%
same,growth inhibition,[6]; at 33.0 µM,-16%
same,growth inhibition,[6]; at 100.0 µM,89% (active)
same,growth inhibition,[7]; [17],-19%
same,growth inhibition,[7]; [18],89% (active)
same,growth inhibition,[7]; at 50.0 µM,87.8% (active)
same,growth inhibition,[8]; at 1.2 µM,6%
same,growth inhibition,[8]; at 3.7 µM,3%
same,growth inhibition,[8]; at 11.0 µM,3%
same,growth inhibition,[8]; at 33.0 µM,5%
same,growth inhibition,[8]; at 100.0 µM,94% (active)
same,growth inhibition,[9]; [17],58%
same,growth inhibition,[9]; [18],83% (active)
same,growth inhibition,[9]; at 50.0 µM,76.2% (active)
same,growth inhibition,[10]; at 1.2 µM,13%
same,growth inhibition,[10]; at 3.7 µM,11%
same,growth inhibition,[10]; [17],23%
same,growth inhibition,[10]; at 11.0 µM,-22%
same,growth inhibition,[10]; at 33.0 µM,8%
same,growth inhibition,[10]; [18],81% (active)
same,growth inhibition,[10]; at 50.0 µM,88.2% (active)
same,growth inhibition,[10]; at 100.0 µM,93% (active)
same,growth inhibition,[11]; at 1.2 µM,-14%
same,growth inhibition,[11]; at 3.7 µM,-21%
same,growth inhibition,[11]; at 11.0 µM,-25%
same,growth inhibition,[11]; at 33.0 µM,3%
same,growth inhibition,[11]; at 100.0 µM,92% (active)
same,growth inhibition,[12]; at 1.2 µM,2%
same,growth inhibition,[12]; at 3.7 µM,2%
same,growth inhibition,[12]; at 11.0 µM,11%
same,growth inhibition,[12]; at 33.0 µM,49%
same,growth inhibition,[12]; at 100.0 µM,94% (active)
same,growth inhibition,[13]; [17],47%
same,growth inhibition,[13]; [18],67%
same,growth inhibition,[13]; at 50.0 µM,85% (active)
same,growth inhibition,[14]; at 1.2 µM,-24%
same,growth inhibition,[14]; at 3.7 µM,-10%
same,growth inhibition,[14]; at 11.0 µM,-8%
same,growth inhibition,[14]; at 33.0 µM,52%
same,growth inhibition,[14]; at 100.0 µM,93% (active)
CCCCCCCC1(N=[N+]=[N-])C(=O)c2ccccc2N(C)C1=O (stereo unspecified),growth inhibition,[1]; at 1.2 µM,2%
same,growth inhibition,[1]; at 3.7 µM,18%
same,growth inhibition,[1]; at 11.0 µM,18%
same,growth inhibition,[1]; at 33.0 µM,68%
same,growth inhibition,[1]; at 100.0 µM,75% (active)
same,growth inhibition,[15]; at 1.2 µM,5%
same,growth inhibition,[15]; at 3.7 µM,15%
same,growth inhibition,[15]; at 11.0 µM,24%
same,growth inhibition,[15]; at 33.0 µM,54%
same,growth inhibition,[15]; at 100.0 µM,65%
same,growth inhibition,[3]; at 1.2 µM,-11%
same,growth inhibition,[3]; at 3.7 µM,-18%
same,growth inhibition,[3]; at 11.0 µM,-2%
same,growth inhibition,[3]; at 33.0 µM,51%
same,growth inhibition,[3]; at 100.0 µM,69%
same,growth inhibition,[4]; at 1.2 µM,-1%
same,growth inhibition,[4]; at 3.7 µM,1%
same,growth inhibition,[4]; [17],-4%
same,growth inhibition,[4]; at 11.0 µM,13%
same,growth inhibition,[4]; at 33.0 µM,67%
same,growth inhibition,[4]; [18],60%
same,growth inhibition,[4]; at 50.0 µM,79.3% (active)
same,growth inhibition,[4]; at 100.0 µM,74% (active)
same,growth inhibition,[5]; at 1.2 µM,-3%
same,growth inhibition,[5]; at 3.7 µM,-27%
same,growth inhibition,[5]; [17],-1%
same,growth inhibition,[5]; at 11.0 µM,-2%
same,growth inhibition,[5]; at 33.0 µM,72% (active)
same,growth inhibition,[5]; [18],80% (active)
same,growth inhibition,[5]; at 50.0 µM,81.2% (active)
same,growth inhibition,[5]; at 100.0 µM,80% (active)
same,growth inhibition,[6]; at 1.2 µM,-23%
same,growth inhibition,[6]; at 3.7 µM,-20%
same,growth inhibition,[6]; at 11.0 µM,-20%
same,growth inhibition,[6]; at 33.0 µM,39%
same,growth inhibition,[6]; at 100.0 µM,63%
same,growth inhibition,[7]; [17],-7%
same,growth inhibition,[7]; [18],71% (active)
same,growth inhibition,[7]; at 50.0 µM,79.5% (active)
same,growth inhibition,[8]; at 1.2 µM,21%
same,growth inhibition,[8]; at 3.7 µM,8%
same,growth inhibition,[8]; at 11.0 µM,23%
same,growth inhibition,[8]; at 33.0 µM,61%
same,growth inhibition,[8]; at 100.0 µM,79% (active)
same,growth inhibition,[9]; [17],30%
same,growth inhibition,[9]; [18],75% (active)
same,growth inhibition,[9]; at 50.0 µM,68.7%
same,growth inhibition,[10]; at 1.2 µM,-9%
same,growth inhibition,[10]; at 3.7 µM,-17%
same,growth inhibition,[10]; [17],3%
same,growth inhibition,[10]; at 11.0 µM,-15%
same,growth inhibition,[10]; at 33.0 µM,52%
same,growth inhibition,[10]; [18],83% (active)
same,growth inhibition,[10]; at 50.0 µM,64.5%
same,growth inhibition,[10]; at 100.0 µM,69%
same,growth inhibition,[16]; at 1.2 µM,13%
same,growth inhibition,[16]; at 3.7 µM,16%
same,growth inhibition,[16]; at 11.0 µM,20%
same,growth inhibition,[16]; at 33.0 µM,57%
same,growth inhibition,[16]; at 100.0 µM,67%
same,growth inhibition,[11]; at 1.2 µM,20%
same,growth inhibition,[11]; at 3.7 µM,10%
same,growth inhibition,[11]; at 11.0 µM,18%
same,growth inhibition,[11]; at 33.0 µM,61%
same,growth inhibition,[11]; at 100.0 µM,78% (active)
same,growth inhibition,[12]; at 1.2 µM,9%
same,growth inhibition,[12]; at 3.7 µM,14%
same,growth inhibition,[12]; at 11.0 µM,20%
same,growth inhibition,[12]; at 33.0 µM,71% (active)
same,growth inhibition,[12]; at 100.0 µM,85% (active)
same,growth inhibition,[13]; [17],0%
same,growth inhibition,[13]; [18],87% (active)
same,growth inhibition,[13]; at 50.0 µM,76.3% (active)
CC1=NN(c2cccc(Cl)c2)C(=O)C1,growth inhibition,[1]; at 1.2 µM,-33%
same,growth inhibition,[1]; at 3.7 µM,-33%
same,growth inhibition,[1]; at 11.0 µM,-22%
same,growth inhibition,[1]; at 33.0 µM,-16%
same,growth inhibition,[1]; at 100.0 µM,14%
same,growth inhibition,[2]; at 1.2 µM,-13%
same,growth inhibition,[2]; at 3.7 µM,-36%
same,growth inhibition,[2]; at 11.0 µM,-22%
same,growth inhibition,[2]; at 33.0 µM,-2%
same,growth inhibition,[2]; at 100.0 µM,28%
same,growth inhibition,[3]; at 1.2 µM,-21%
same,growth inhibition,[3]; at 3.7 µM,-44%
same,growth inhibition,[3]; at 11.0 µM,-40%
same,growth inhibition,[3]; at 33.0 µM,8%
same,growth inhibition,[3]; at 100.0 µM,63%
same,growth inhibition,[4]; at 1.2 µM,-47%
same,growth inhibition,[4]; at 3.7 µM,-54%
same,growth inhibition,[4]; [17],81% (active)
same,growth inhibition,[4]; at 11.0 µM,-61%
same,growth inhibition,[4]; at 33.0 µM,-44%
same,growth inhibition,[4]; [18],99% (active)
same,growth inhibition,[4]; at 50.0 µM,43.4%
same,growth inhibition,[4]; at 100.0 µM,28%
same,growth inhibition,[5]; at 1.2 µM,-35%
same,growth inhibition,[5]; at 3.7 µM,-27%
same,growth inhibition,[5]; [17],74% (active)
same,growth inhibition,[5]; at 11.0 µM,-5%
same,growth inhibition,[5]; at 33.0 µM,8%
same,growth inhibition,[5]; [18],100% (active)
same,growth inhibition,[5]; at 50.0 µM,56.1%

# — PubChem BioAssay (NCI)
